# Source: PubChem BioAssay (National Center for Advancing Translational Sciences (NCATS))
# NTMT1 inhibitor: NTMT1 methyltransferase inhibition; Potency, µM (top dose mostly 114 µM), usual class: inhibitors; Q9BV86; NTMT1 MTase-Glo SAH luminescence, purified enzyme; 59,000 compounds, 2.5% hits; further: nearly all actives have a fitted effect of over 65% in size
# Target sequence (Q9BV86 whole entry, looked up): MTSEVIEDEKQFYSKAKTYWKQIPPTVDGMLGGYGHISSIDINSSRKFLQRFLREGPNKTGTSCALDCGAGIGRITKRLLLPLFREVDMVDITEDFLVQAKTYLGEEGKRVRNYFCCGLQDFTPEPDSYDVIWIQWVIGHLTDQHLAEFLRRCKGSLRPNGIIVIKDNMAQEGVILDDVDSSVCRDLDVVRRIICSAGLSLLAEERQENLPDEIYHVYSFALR
# GALC G270D up: galactocerebrosidase G270D activity enhancement, cell-based | AID 1159614 | P54803 | Potency, µM (highest dose often 57.5 µM), usual class: activators | 145M-Twi-hGALC-G270D cells (Twitcher mouse brain line with human GALC G270D), HMU-beta-Gal fluorescence, 48 h | 45,000 compounds, 0.1% hits; further: nearly all actives have a fitted effect of over 65% in size
#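 Fluorescence readout: HMU-β-gal cleavage by mutant GALC (0.1 mM final, citrate/phosphate pH 5.2 with 1 mg/mL taurocholate), stopped with carbonate/bicarbonate plus Triton X-100. Cells: murine Twitcher 145M-Twi expressing human G270D GALC; qHTS for activators.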
# HTT promoter inh: HTT promoter inhibition. HEK293 HTT promoter firefly luciferase reporter, 24 h. Potency, µM (top dose mostly 57.5 µM), usual class: inhibitors. 48,000 compounds, 0.93% hits. AID 1508623; further: nearly all actives have a fitted effect of over 50% in size
#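 Luminescence was read after Dual-Glo reagent and a 10 min room-temperature incubation. Values were normalized to vehicle (0% activity) and zero RLU (-100% activity). Reporter HEK293 cells had been exposed to compounds (up to 57.5 uM final) for 24 h.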
# HTT-AS promoter: activators of huntingtin-antisense promoter activity; HEK293 HTT-AS promoter firefly luciferase reporter, 24 h; response scale: percent change from vehicle, -100% = no light; Potency, µM (series often up to 57.5 µM), most hits filed as activators; 48,000 compounds, 0.24% hits; AID 1508624; further: nearly all actives have a fitted effect of over 55% in size
#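 Luminescence was read after Dual-Glo reagent and a 10 min room-temperature incubation. Values were normalized to vehicle (0% activity) and zero RLU (-100% activity). Reporter HEK293 cells had been exposed to compounds (up to 57.5 uM final) for 24 h.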
# Hits are given with their value; 0 = inactive; ? = inconclusive; - = no result given; ! = a repeat was not active; [ ] = dose if it differs, or a comment. The list is not random: actives were taken first. Their share in the collection is about 2.7%. The call rests on the fitted dose curve; in most records, active means well fitted curve in the direction sought with a large enough effect; inconclusive means small, poorly fitted or top-dose-only effect, or another doubt; inactive means no such curve, though single readings can be large; an effect the other way counts as inactive or inconclusive.
SMILES,NTMT1 inhibitor,GALC G270D up,HTT promoter inh,HTT-AS promoter
CC(C)NCC(O)COc1cccc2[nH]ccc12 (stereo unspecified),0,0,0,0
CCOC(=O)c1ccc(N2C(=O)c3n[nH]c(-c4ccco4)c3C2c2ccc(OCC)cc2)cc1 (stereo unspecified),0,0,20µM,0
O=C(O)[C@H](Cc1ccc(Nc2nccc3ccncc23)cc1)NC1=C(Br)C(=O)C12CCCCC2,0,-,-,-
O=C(CN1C(=O)N/C(=C\c2cccn2-c2cccc(C(=O)O)c2)C1=O)Nc1cccc(Cl)c1,79µM,-,-,-
CN(C)CCCNc1c2ccccc2nc2c1[nH]c1ccccc12,35µM,-,-,-
CCOc1ccc(-c2cc(CCCC(=O)NCCc3ccc(OCC)c(OCC)c3)no2)cc1,0,0,?,0
CCOc1ccc(CCNC(=O)c2ccccc2)cc1OCC,0,-,-,-
COc1ccc(OC)c(NC(=O)c2cc3cc4ccc(C)cc4nc3s2)c1,0,0,0,0
COc1ncc(-c2ccc3c(Nc4cc(Oc5cc(F)cc(F)c5)cc(C(=O)O)c4)c(S(=O)(=O)NC4CC4)cnc3c2)c(OC)n1,11µM!,-,-,-
CC(=O)c1ccc(NC(=O)CSc2nccn2Cc2ccco2)cc1,0,0,0,3.2µM
CCS(=O)(=O)c1cccc(-c2cc(C(=O)NC3CCN(C)CC3)c(C)c3[nH]c4ncc(C)cc4c23)c1,28µM!,-,?,0
CNCCn1c(=O)c2cc(OC)c(OC)cc2c2cnc3cc4c(cc3c21)OCO4,0,-,-,-
Cc1ccc(-c2ccc(=O)n(CC(=O)N(C)CCc3ccco3)n2)cc1,0,-,-,-
O=C(OCC#CCSc1nnc(-c2ccc3ccccc3c2)o1)c1ccccc1,0,-,-,-
CCCc1cc(F)c(S(=O)(=O)N2CCN(S(=O)(=O)c3ccc4c(c3)OCCO4)CC2)cc1F,0,-,-,-
Nc1nnc2c(n1)[nH]c1ccccc12,0,0,0,0
O=C(c1cc(O)c(O)c(O)c1)c1ccc(O)c(O)c1O,32µM,0,0,0
COc1ccc(S(=O)(=O)N2CCc3cccc(-c4ccncc4)c32)cc1,0,-,-,-
Cc1ccc(S(=O)(=O)Nc2cncc(C(=O)Nc3nc(-c4ccccc4)cs3)c2)cc1,0,-,-,-
C=C1C2CCC3CC2(CC(O)C2(O)C1CC(OC1OC(CO)C(O)C(O)C1O)C2(C)C)CC3(C)O (stereo unspecified),0,-,-,-
Cc1ccc(Nc2c(-c3ccc(C)o3)nc3cccc(C)n23)cc1,7.9µM,0,0,?
NC(=O)[C@H](O[C@@H]1O[C@H](CO)[C@@H](O)[C@H](O)[C@H]1O)c1ccccc1,0,-,-,-
Cc1ccc(-c2noc(CCCC(=O)NCc3ccco3)n2)cc1,0,0,3.5µM,0
Cc1oc(-c2ccc(Cl)cc2)nc1CS(=O)CC(=O)NCc1ccc(Cl)cc1 (stereo unspecified),0,0,?,0
Cc1cccc(-c2nnc(SCCC(=O)O)o2)c1,?,0,0.25µM,0
SMILES,NTMT1 inhibitor,GALC G270D up,HTT promoter inh,HTT-AS promoter
CCOc1ccc(-c2cc(CCCC(=O)NCCc3ccc(SC)cc3)no2)cc1,0,0,0.79µM,0
CN1C(=O)c2ccccc2-n2c(nc3ccccc3c2=O)[C@@]12O[C@H]2c1ccccc1,0,-,-,-
CCOc1ccc(-c2cc(CCCC(=O)NCCc3ccc(Cl)cc3)no2)cc1,?,0,1.8µM,0
CC[C@@H]1[C@H](F)C(=O)N[C@@H]1COc1nccc2cc(C(N)=O)c(OC)cc12,0,-,-,-
CCCCN(C)C(=O)Cn1nc(-c2ccc(C(C)=O)cc2)ccc1=O,0,-,-,-
Cc1ccc(NC(=O)CN2C(=O)N/C(=C\c3cccn3-c3ccc(C(=O)NS(C)(=O)=O)cc3)C2=O)cc1,79µM,-,-,-
Cc1cc(C)cc(NC(=O)CSc2oc(-c3ccco3)nc2S(=O)(=O)c2ccc(Cl)cc2)c1,0,0,?,0
CC(CC1c2ccccc2CCc2ccccc21)CN(C)C (stereo unspecified),13µM,0,0,0
O=C(NCc1ccc2c(c1)CCN2C(=O)c1ccccc1)Nc1cccc(C(F)(F)F)c1,0,0,22µM,0
CC(C)[N+](C)(C)CC(O)COc1cccc2ccccc12 (stereo unspecified),8.9µM,0,0,0
COC(=O)c1cc(Cl)ccc1NC(=O)CSc1ncc(S(=O)(=O)c2ccc(Br)cc2)c(=O)[nH]1,79µM,0,0,0
CCc1ccccc1NC(=O)Cn1nc(C(F)(F)F)c2c1CCC2,0,0,0,0
Cc1ccc2nc(-c3ccc(C)c(NC(=O)CSc4ccc(Cl)cc4)c3)oc2c1,0,0,0,6.3µM
O=C1NC(=O)C(=Cc2ccc(-c3ccc(F)cc3)o2)S1,22µM,-,0,0
CCOc1ccccc1CNCc1cccn1-c1nnc(N2CCN(c3ccccc3)CC2)s1,0,0,25µM,0
CCN(CCCNC(=O)c1cc2cc3ccc(OC)cc3nc2s1)c1cccc(C)c1,79µM,0,0,0
CCOc1ccc(-c2nc(CSCC(=O)NCc3ccc(C)cc3)c(C)o2)cc1,79µM,0,7.1µM,0
C=CC(=O)N1C[C@H](Nc2ncnc3[nH]ccc23)CC[C@@H]1C,0,-,-,-
Cc1cccc(-c2nnc(SCC(=O)N3CCCCC3)o2)c1,0,0,0,?
CC(=O)OC[C@]12[C@H](OC(C)=O)C(=O)[C@@H]3[C@@H](O)[C@@]14O[C@@]3(C)COC(=O)c1cccnc1[C@@H](C)[C@H](C)C(=O)O[C@@H]([C@H](O)[C@@H]2OC(C)=O)[C@]4(C)O,0[12.6 µM],-,-,-
CCOC(=O)c1[nH]c(C)c(C(=O)NCCc2ccccc2)c1C,0,0,0,7.9µM
Cc1nnc(-c2cnn(C)c2N)n1CCc1cccs1,0,-,-,-
COc1cccc(N2CCN(c3ncc4c(n3)CCN(Cc3ccc(Br)cc3)C4)CC2)c1,50µM,0,?,0
O=C(CCCCCCNC(=O)c1cnc(N(c2ccccc2)c2ccccc2Cl)nc1)NO,0,-,-,-
CCOc1ccccc1N(CC)C(=O)c1cc2c(=O)[nH]c3ccc(C)cc3c2s1,0,0,2.5µM,0
CCOC(=O)c1ccc(NS(=O)(=O)c2cc(Br)cc3c2N(C(C)=O)C(C)C3)cc1 (stereo unspecified),0,0,16µM,0
O=C(CSc1oc(-c2ccco2)nc1S(=O)(=O)c1ccc(Cl)cc1)c1ccc(Cl)cc1,79µM,0,?,0
CC1=C2C3OC(=O)C(C)C3(O)CCC2(C)CCC1O (stereo unspecified),0,-,-,-
COc1ccc(CN2CCc3nc(N4CCN(c5ccc(F)cc5)CC4)ncc3C2)c(OC)c1OC,0,0,1.6µM,0
